Experimental findings from PubChem BioAssay AID651820 (National Center for Advancing Translational Sciences (NCATS), 2012) are described below.

Each structure is given as a SMILES string. Out of some 340,000 compounds screened, about 12,000 (3.5%) were called active. Not shown: some 18% with an inconclusive outcome. The full list was thinned out, with actives kept by preference. A number with no mark means an inactive call. Calls follow the shape of the dose curve; as a rule, active = well fitted inhibition curve with a large enough effect; inconclusive = small, poorly fitted or top-dose-only effect, or another doubt; inactive = no such curve, though single readings can be large or run the other way.
% is scaled to controls: 0 for no effect and ±100 for the full control effect; potency is read from the fitted curve at half-maximal effect.

This test can be described thus: qHTS Assay for Inhibitors of Hepatitis C Virus (HCV). To be noted: Huh7.5.1 HCVcc-Cre infection, luciferase reporter, 44 h; series mostly up to 41.8 µM; activity change, negative = inhibition: at the top concentration. Put shortly:
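Seed cells (1,000/well) for 4 h; treat with compound and infect with HCVcc-Cre, moi about 0.5. Incubate 44 h, then detect luciferase activity.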
Consider `O=[N+]([O-])c1ccc(N=NNc2ccc([N+](=O)[O-])cc2)cc1`, for which the “activity change, negative = inhibition” value was 1.27%. In the case of `C=CCn1c(=O)n(C)c2c(=O)n(C)c(=O)n(C)c21`, the “activity change, negative = inhibition” value was 12.5%. On to `CCOc1cc(C(=S)N2CCOCC2)ccc1O`, for which the “activity change, negative = inhibition” value was 2.27%. As for `O=C(COC(=O)c1ccco1)Nc1ccc(Cl)cn1`, the “activity change, negative = inhibition” value was 7.08%.

Turning to `CCn1c(SCC(=O)Nc2ccc(Br)cc2)nc2sc3c(c2c1=O)CCN(C)C3`, the Potency was 4.47 µM (active). For `O=C(COC(=O)COc1cc(Cl)c(Cl)cc1Cl)NC1CC1`, the “activity change, negative = inhibition” value is 0.0616%. `Cc1cc(NC(=O)COc2ccccc2C#N)no1`: the “activity change, negative = inhibition” value was 10.6%. Take `Cc1ccc(S(=O)(=O)N(C)C)cc1NC(=O)COC(=O)/C=C/c1cccs1`: the “activity change, negative = inhibition” value was -12.4%. As for `CCCNc1ncnc2sc(C)c(C)c12`, the Potency is 8.91 µM (active). For the compound `Cc1ccc(S(=O)(=O)N2CCN(C)CC2)cc1`, the “activity change, negative = inhibition” value is 19.8%.

`Clc1ccc2c(c1)C1=C(C(c3ccncc3)O2)C(c2ccc(Br)cc2)n2ncnc2N1` (stereo not given): the Potency is 12.6 µM (active). With `O=C(Nc1cccc(C(F)(F)F)c1)c1ccc(N2CCNCC2)c([N+](=O)[O-])c1`, the Potency was 12.6 µM (active). Consider `Cc1[nH]c2ccccc2c1/C=N\NC(=O)Cn1nnc(-c2ccccc2)n1`, for which the “activity change, negative = inhibition” value was 9.36%.

Regarding `Cc1cc(C(=O)COc2ccc(Br)cc2F)c(C)n1C1CC1`, the Potency was 22.4 µM (active). On to `CC(C)(CNC(=O)Cc1ccc(Cl)cc1Cl)N1CCOCC1`, for which the “activity change, negative = inhibition” value is 8.66%.

For the compound `CCCCn1c(SCC(=O)NCC2CCCO2)nc2ccc(N3CCOCC3)cc2c1=O` (stereo not given), the “activity change, negative = inhibition” value is -14.7%. Take `CN1C(=O)[C@H]2[C@@H](/C=C/c3ccccc3)N3C(=O)CN(Cc4ccc(-c5ccccc5)cc4)C(=O)[C@@]3(C)[C@H]2C1=O`: the “activity change, negative = inhibition” value was 1.62%. On to `Cc1ccc(S(=O)(=O)c2cc3c(=O)n4cccc(C)c4nc3n(CCc3ccccc3)c2=N)cc1C`, for which the “activity change, negative = inhibition” value was 8.56%. With `CCOC(=O)c1cc2c(=O)n3ccccc3nc2n(CC(C)C)c1=NC(=O)c1c(-c2c(F)cccc2Cl)noc1C`, the Potency is 10 µM (active). As to `O=C(c1cc(-c2ccc(Cl)cc2)on1)N1CCN(c2ccccc2)CC1`, the “activity change, negative = inhibition” value was 14.7%. On the same count and under the same terms, under `CCc1noc(C)c1C(=O)Nc1nc2ccc(OC)cc2s1` stands -17.2%; under `Cc1ccc(-c2cc(=O)[nH]c(NCc3ccccc3)n2)cc1`, 12.1%. The same measure, in the same setting: next, `COc1ccc(N2CCN(C(=O)CCNC(=O)c3ccc(Br)cc3)CC2)cc1`: -26.5%; `CCOC(=O)C[C@H]1c2ccc(C(F)(F)F)cc2S(=O)(=O)N1c1ccccc1`: -10.1%. Turning to `O=C(CC1Sc2ccccc2NC1=O)NNc1ccc(Cl)c(Cl)c1` (stereo not given), the “activity change, negative = inhibition” value is -2.07%.

Regarding `Cc1cc(OCc2cc(C(=O)NCc3cc(C(C)C)no3)no2)cc(C)c1Cl`, the “activity change, negative = inhibition” value is 5.78%.

Take `Cn1c(Cc2cccc3ccccc23)nnc1SCC(=O)N1CCN(c2cccc(Cl)c2)CC1`: the Potency is 3.98 µM (active). For the compound `Cc1ccc(NC(=O)CN(C)C(=O)Cn2nnc(-c3ccccc3)n2)cc1`, the “activity change, negative = inhibition” value was 4.12%.

Regarding `CC1(C)O[C@@H]2[C@H](O1)[C@@H](COS(=O)(=O)O)O[C@H]2n1cnc2c(=O)[nH]cnc21`, the “activity change, negative = inhibition” value was -18%. For the compound `COc1c(C)cc(C(=O)C2CCCN(S(=O)(=O)c3c(C)noc3C)C2)cc1C` (stereo not given), the Potency is 10 µM (active). Consider `Cc1ccc(N(Cc2cc3ccccc3[nH]c2=O)C(=O)c2cccs2)cc1`, for which the “activity change, negative = inhibition” value was -18.6%. Regarding `O=C(CC1SC(N2CCCC2)=NC1=O)Nc1ccc(C(=O)NCCc2ccc(F)cc2)cc1` (stereo not given), the “activity change, negative = inhibition” value is 6.88%. On to `O=C(CSc1nc(-c2ccco2)cc(C(F)(F)F)n1)N1CCc2ccccc2C1`, for which the Potency is 11.2 µM (active). As for `COc1ccc(CCNC(=O)CS(=O)(=O)Cc2nc(-c3ccc(C)cc3)oc2C)cc1OC`, the “activity change, negative = inhibition” value is -21.3%. Consider `C=CCC(NC(=O)Cc1ccccc1)C(=O)NCCC` (stereo not given), for which the “activity change, negative = inhibition” value was 18.1%. Turning to `O=C(C1CCCN(S(=O)(=O)c2ccccc2)C1)N1CCN(c2ccc(F)cc2)CC1` (stereo not given), the Potency was 20 µM (active). Take `CC(=O)Nc1ccc(NC(=O)CSc2ncnc3c2cnn3Cc2ccccc2)cc1`: the “activity change, negative = inhibition” value is -2.76%.

Regarding `CCCCn1c(SCC(=O)NCCc2ccc(OC)c(OC)c2)nc2c1c(=O)n(C)c(=O)n2C`, the “activity change, negative = inhibition” value is -4.19%. In the case of `Cc1cc(NC(=O)CSc2nc3ccccc3n2CC(C)C)no1`, the “activity change, negative = inhibition” value is -11.2%. On to `CCOc1ccc(C(CC(=O)O)NC(=O)C23CC4CC(CC(C4)C2)C3)cc1OC` (stereo not given), for which the “activity change, negative = inhibition” value is 12%. Still for that read-out and setting: next, `Cc1ccccc1NC(=O)Cc1nc(COC(=O)c2ccc(C(F)(F)F)cc2)cs1`: -7.12%. As for `Brc1ccccc1/C=N/Nc1nc2ccccc2o1`, the “activity change, negative = inhibition” value was -26.3%. Consider `COc1ccc(-c2nnc(SCC(=O)c3cccs3)o2)c(OC)c1`, for which the “activity change, negative = inhibition” value is -14.7%. As to `Cc1ccc(C(=O)CSc2ccccc2C(=O)O)cc1`, the “activity change, negative = inhibition” value was 12.5%. For `COc1ccc(CCNC(=O)COc2cc(C)cc3oc(=O)c(C)c(C)c23)cc1OC`, the “activity change, negative = inhibition” value was 24.8%. `COc1cccc(CNC(=O)c2n[nH]c3ccccc23)c1`: the “activity change, negative = inhibition” value was -2.04%. Same read-out and setting: next, `c1ccc2c(c1)OC1OC2Oc2ccccc21`: 30.9%. On to `O=C(c1cc(COc2ccc(F)c(F)c2)on1)N1CCOCC1`, for which the “activity change, negative = inhibition” value is 0.0465%. As for `COc1ccc(S(=O)(=O)N2CCOCC2)cc1NC(=O)Cc1coc2cc(C)ccc12`, the “activity change, negative = inhibition” value is -7.25%. On to `COc1ccc(C2=NS(=O)(=O)N(C)C(C(=O)NC(C)c3ccccc3)=C2)cc1` (stereo not given), for which the “activity change, negative = inhibition” value was -16.6%.
